APOBEC3A inh: human APOBEC3A DNA deaminase inhibition; inhibition, % at 20 µM; AID 493011; P31941; actives 0.41% (n = 330,000); recombinant A3A, FAM/TAMRA ssDNA deamination fluorescence;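 active = at least 40% inhibition at 20 µM here, with at most 30% in a related deaminase screen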
Target sequence (P31941 whole entry, looked up): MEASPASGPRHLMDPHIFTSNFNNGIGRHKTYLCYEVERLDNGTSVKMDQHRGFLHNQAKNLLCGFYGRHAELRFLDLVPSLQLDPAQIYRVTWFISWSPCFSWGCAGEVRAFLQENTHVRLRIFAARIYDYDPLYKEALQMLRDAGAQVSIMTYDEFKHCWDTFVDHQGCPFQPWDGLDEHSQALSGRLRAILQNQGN
M18AAP inhibitor: PfM18AAP enzyme inhibition | recombinant PfM18AAP, H-Glu-NHMec fluorogenic cleavage | inhibition, % at 7.35 µM | actives 1.2% (n = 290,000) | AID 1822;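 active = inhibition above the campaign mean inhibition over all tested compounds plus 3 SD, cut at about 28% in these data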
PfGluPho inh: PfG6PD (Plasmodium falciparum) enzyme inhibition; PfGluPho enzyme, NADPH resazurin-diaphorase fluorescence; actives 0.78% (n = 350,000); inhibition, % at 20 µM; AID 504690;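 active = inhibition reaching at least a set limit at 20 µM in the primary screen, cut at about 59% in these data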
APOBEC3G inh: blocks human APOBEC3G single-stranded DNA deamination; Q9HC16; recombinant A3G, ssDNA deamination FAM/TAMRA fluorescence; inhibition, % at 20 µM; actives 0.28% (n = 330,000); AID 493012;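 active = inhibition of at least 40% at 20 µM, with no more than 30% in the related APOBEC3A deaminase screen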
CR mimetic SO: yeast age-related superoxide inhibition as caloric restriction mimetic; actives 0.18% (n = 330,000); superoxide response (% of plate mean), % at 10 µM; AID 2690; S. cerevisiae aged cells, superoxide DHE fluorescence; stronger effect = lower value;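 active = superoxide response under a set limit, about three screen SD below normal, cut at about 65% in these data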;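 note: yeast aged for seven days with compound at 30 °C before DHE staining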
A3G conf: APOBEC3G (human) deaminase inhibition, confirmed; shares compounds with APOBEC3G inh; recombinant A3G ssDNA deaminase, UDG/FAM-TAMRA fluorescence; inhibition, % at 20 µM; actives 72% (n = 890);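 active = inhibition reaching a set limit in any replicate at 20 µM, the limit being 80% of the first screen's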
UDG A3G counter: counter-screen for APOBEC3G inhibitors: E. coli UDG | shares compounds with APOBEC3G inh | UDG counterscreen, FAM/TAMRA oligo fluorescence | inhibition, % at 20 µM | 710 tested, under 10 active;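 active = compounds giving 40% or more inhibition at 20 µM in any one of the three replicates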;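 note: inhibitors lower the FAM signal released by uracil excision and alkaline cleavage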
Target sequence (P12295 whole entry, looked up): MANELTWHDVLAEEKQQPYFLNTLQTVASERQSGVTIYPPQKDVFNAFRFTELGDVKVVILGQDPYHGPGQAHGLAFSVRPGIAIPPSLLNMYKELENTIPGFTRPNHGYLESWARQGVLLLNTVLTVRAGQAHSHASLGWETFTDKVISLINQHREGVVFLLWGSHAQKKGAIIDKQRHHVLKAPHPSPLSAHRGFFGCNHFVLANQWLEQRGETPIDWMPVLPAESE
Large screens that a line does not name were inactive (follow-up assays come after a bar, where shown). Hits are enriched below; roughly 2.4% of the tested compounds scored in any of these assays.

CCOC(=O)C1=C(C)N(c2ccc(OC)cc2)C(=O)/C1=C\c1ccc(O)c(OCC)c1	APOBEC3G inh 67.3 | A3G conf inactive
Cc1nnsc1C(=O)NNc1ccc(C(C)(C)C)cc1	M18AAP inhibitor 29, APOBEC3G inh 53 | A3G conf inactive | UDG A3G counter inactive
O=C(NC1CCCCC1)N1CCC(c2nc3ccccc3[nH]2)CC1	none
COc1cc(/C=N/n2c(COc3ccccc3)n[nH]c2=S)cc(Br)c1O	M18AAP inhibitor 30.8, APOBEC3G inh 46.3 | A3G conf 70.4 | UDG A3G counter inactive
CCCc1ccc(-c2cc(C(=O)NN3CCOCC3)c3ccccc3n2)cc1	none
O=S(=O)(c1ccccc1)N(F)S(=O)(=O)c1ccccc1	APOBEC3G inh 46 (no result: M18AAP inhibitor) | A3G conf 53 | UDG A3G counter inactive
O=C(N/N=C/c1ccsc1)c1c[nH]c2ccccc12	none
CCOC(=O)c1ccc(NC(=O)CC2Sc3ncnn3C2=O)cc1 (stereo unspecified)	APOBEC3G inh 42 | A3G conf 50 | UDG A3G counter inactive
S=c1[nH]nc(-c2ccccn2)n1/N=C/c1cccc(Cl)c1	APOBEC3G inh 43.1 | A3G conf 77.2 | UDG A3G counter inactive
Cc1ccc(S(=O)(=O)ON=C2CCN(S(=O)(=O)c3ccccc3)CC2)cc1	none
Cc1cccc(C(=O)OCC(=O)NC(C)CCc2ccccc2)c1O (stereo unspecified)	none
COc1ccc(NC(=O)N(C)C[C@H]2Oc3ccc(NC(=O)NC4CCCCC4)cc3C(=O)N([C@H](C)CO)C[C@@H]2C)cc1	none (no result: M18AAP inhibitor)
CC1(NC(=S)Nc2ccc3ccccc3c2)CCS(=O)(=O)C1 (stereo unspecified)	none
CCCCn1c(-c2nn(C)c(C)c2Cl)n[nH]c1=S	APOBEC3G inh 40 | A3G conf 78 | UDG A3G counter inactive
CC(=O)c1sc2nc(-c3cccs3)ccc2c1N	APOBEC3G inh 44.5 | A3G conf 30.6 | UDG A3G counter inactive
C=CCn1c(CSc2ccccc2[N+](=O)[O-])n[nH]c1=S	APOBEC3G inh 45.5 | A3G conf 68.2 | UDG A3G counter inactive
COc1ccccc1C(=O)NNC(=O)c1csc(N2CCOCC2)n1	none (no result: M18AAP inhibitor)
CCn1c(-c2ccc([N+](=O)[O-])cc2)n[nH]c1=S	APOBEC3G inh 46 | A3G conf 73 | UDG A3G counter inactive
Brc1cccc(C=Nc2cccc3ncccc23)c1	none (no result: M18AAP inhibitor)
N#Cc1c(-c2ccncc2)c2c([nH]c1=S)CCCC2	APOBEC3G inh 46 | A3G conf 85 | UDG A3G counter inactive
NC1=C(Br)C(=O)c2ccccc2C1=O	none
CC1CCN(c2cc(N3CCOCC3)c([N+](=O)[O-])cc2F)CC1	none
Cc1ccc(NC(=O)c2ccc(-n3cncn3)c([N+](=O)[O-])c2)cc1	none
CCc1ccc(-n2c(=O)c3ccccc3n3c(=S)[nH]nc23)cc1	APOBEC3G inh 60.5 | A3G conf 76.3 | UDG A3G counter inactive
O=C(COC(=O)CCCN1C(=O)c2cccc3cccc(c23)C1=O)Nc1cccc(C(F)(F)F)c1	APOBEC3G inh 56 | A3G conf inactive
O=C(Cc1ncon1)Nc1ccc(F)c(F)c1F	APOBEC3G inh 66 | A3G conf inactive
COC(=O)c1cc(-c2ccc(C)o2)nc2ccccc12	none
O=C(CNC(c1ccccc1)c1ccccc1)Nc1ccccc1Br	APOBEC3G inh 50.3 | A3G conf inactive | UDG A3G counter inactive
C=C(C)C(=O)Nc1cccc(C2=NOC3(C2)C[C@@H](C(N)=O)N(C(=O)C(=C)C)C3)c1 (stereo partly specified)	APOBEC3G inh 88.2 (no result: M18AAP inhibitor) | A3G conf 92.0 | UDG A3G counter inactive
S=c1[nH]nc(COc2ccccc2)n1/N=C/c1ccncc1	APOBEC3G inh 62.4 | A3G conf 82.1 | UDG A3G counter inactive
O=S(=O)(/N=S1/CC=CCN1S(=O)(=O)c1ccccc1)c1ccccc1 (stereo unspecified)	APOBEC3G inh 62.3 | A3G conf 74.6 | UDG A3G counter inactive
Cc1ccc(S(=O)(=O)/C(C#N)=C/c2c(N3CCCCC3)nc3ccccn3c2=O)cc1	APOBEC3G inh 49 | A3G conf inactive | UDG A3G counter inactive
NC(=S)Nc1ccc(Cl)c(Cl)c1	none
